In ChEMBL document CHEMBL3988442, “University of Dundee, Small-Polar-MMV Screening Library” (2021):
In all, about 48,000 compounds went through this assay and about 13,000 (27%) showed an effect of 50% or more. The list shows a part of the results.

Each compound was assayed on Wolbachia pipientis (assay: Anti-Wolbachia Cell-Based Screen). Details: 5 µM.
Assay type: functional
Set-up: scale not given: in the data most compounds retested in dose-response had high values
For `CN(C)CCNC(=O)c1ccc2c(-c3nccs3)noc2c1`, the “Percent Effect” value was -16.02%.
In the case of `COCCN1CCC2(CC1)CC(COC)N(c1ncccn1)C2.O=C(O)C(F)(F)F.O=C(O)C(F)(F)F` (stereo not drawn), the “Percent Effect” value is reported as -10.3%.
With `CN(C)CC1CSCCCN1C(=O)c1cccc(C(F)(F)F)c1` (stereo not drawn) the “Percent Effect” value was 90.72%.
`Cc1ccc2c(c1)c(CNC(=O)C1CC(=O)N(C3CC3)C1)nn2C` (stereo not drawn) was tested, and the “Percent Effect” value was 1.98%.
`COCCCNC(=O)c1ccccc1S(C)(=O)=O` was tested, and the “Percent Effect” value was 133.8%.
For `CCn1nc(C)c(CN(CCCOC)Cc2ccccn2)c1C.O=C(O)CC(O)(CC(=O)O)C(=O)O`, the “Percent Effect” value was 71.01%.
For `O=C(c1cscn1)N1CCC(Cn2cc(-c3ccsc3)nn2)CC1`, the “Percent Effect” value was 2.039%.
For `COc1cc(C(=O)NCCc2ccccc2OC)on1`, the “Percent Effect” value was 0.865%.
With `Cc1cc(C(=O)NCc2ccc(-c3n[nH]cc3C(=O)N(C)C)cc2)on1` the “Percent Effect” value was 136.2%.
In the case of `CC(=O)N1CCOC(c2cncc(CCC(N)=O)n2)C1` (stereo not drawn), the “Percent Effect” value is reported as 132.1%.
With `Cc1ccc(CN2C[C@H]3C[C@H](C(=O)NCC4CC4)N(C)[C@H]3C2)o1` the “Percent Effect” value was 105.7%.
In the case of `O=C(Nc1ccccc1)[C@H]1O[C@H](CCN2CCNCC2)CC[C@@H]1O`, the “Percent Effect” value is reported as 1.571%.
`CNCCCNc1nc(C2CCCC2)nc2c1cnn2C` was tested, and the “Percent Effect” value was -5.607%.
In the case of `O=C(CCc1cccc(Cl)c1)NS(=O)(=O)Cc1ccon1`, the “Percent Effect” value is reported as -7.174%.
`CCn1c(NCc2ccco2)nc2c(C)nn(C)c2c1=O` was tested, and the “Percent Effect” value was 25.01%.
`CCn1cnnc1C1CCN(C(=O)c2cccc(C)c2C)CC1` was tested, and the “Percent Effect” value was 94.12%.
With `CCC(C(=O)NCCc1ccn(-c2ccccc2)n1)N1CCCC1=O` (stereo not drawn) the “Percent Effect” value was 2.511%.
With `O=C(NCC1CC1)[C@H]1CN(Cc2nccs2)C[C@H]2OCC[C@@H]12.O=C(O)C(F)(F)F` the “Percent Effect” value was -15.61%.
For `Cc1noc(-c2ccc(N3CCCC(C(=O)O)C3)nc2)n1` (stereo not drawn), the “Percent Effect” value was -4.979%.
In the case of `C1CC1c1nsc(N2CCN(C3CC3)CC2)n1`, the “Percent Effect” value is reported as -1.801%.
For `CC(C)(O)CCc1cccc(C(=O)NCCC2=CSC3=NCCCN23)c1`, the “Percent Effect” value was 99.07%.
For `Cc1nc(CN2CCN(CC3CCOC3)Cc3cccnc32)cs1.O=C(O)C(F)(F)F.O=C(O)C(F)(F)F.O=C(O)C(F)(F)F` (stereo not drawn), the “Percent Effect” value was -0.3757%.
For `Cc1cnc2n1CCN(C)C21CCN(C(=O)CC(C)C)CC1.O=C(O)C(F)(F)F`, the “Percent Effect” value was 6.371%.
For `Nc1cc2c(nn1)CCN(C(=O)c1cccc3c1OCCO3)C2`, the “Percent Effect” value was 2.04%.
With `Cn1ccnc1CN1CCN(c2ncnc3ccsc23)CC1` the “Percent Effect” value was 8.989%.
In the case of `O=C1C[C@@H]2CCN(Cc3ccccc3)C[C@@H]2CCN1c1ccccc1`, the “Percent Effect” value is reported as 1.893%.
With `CCc1noc(CS(=O)(=O)CC(=O)N2c3ccccc3CC2C)n1` (stereo not drawn) the “Percent Effect” value was 1.089%.
With `C=C(C)COc1cccc(CNC(CC)c2ccnn2C)c1` (stereo not drawn) the “Percent Effect” value was -16.98%.
